Assay results published in PubChem BioAssay (NCI).
About 83,000 compounds went through this panel and 20% of them were active in at least one assay; those are over-represented in the sample as a whole.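 Negative percent growth values reflect cell death: -40 means 40% of the cells present at the start died, and -100 means all died.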 The source made the active and inactive calls. Rule for the calls: active = growth percent below 10; inactive = the rest.

Experiments:
Assay in all cases: NCI-60 one-dose screen, 48 h (100 = growth as untreated, 0 = no growth, -100 = all killed)
[1] = system: SK-MEL-2 melanoma; details: 10 µM unless noted
[2] = system: SN12C renal; details: 10 µM unless noted
[3] = system: UO-31 renal; details: 10 µM unless noted
[4] = system: TK-10 renal; details: 10 µM unless noted
[5] = system: ACHN renal; details: 10 µM unless noted
[6] = system: CAKI-1 renal; details: 10 µM unless noted
[7] = system: A498 renal; details: 10 µM
[8] = system: HL-60(TB) leukemia; details: 10 µM unless noted
[9] = system: CCRF-CEM leukemia; details: 10 µM unless noted
[10] = system: MOLT-4 leukemia; details: 10 µM unless noted
[11] = system: SR leukemia; details: 10 µM unless noted
[12] = system: RPMI-8226 leukemia; details: 10 µM unless noted
[13] = system: OVCAR-8 ovarian; details: 10 µM unless noted
[14] = system: OVCAR-5 ovarian; details: 10 µM unless noted
[15] = system: OVCAR-4 ovarian; details: 10 µM unless noted
[16] = system: SK-OV-3 ovarian; details: 10 µM unless noted
[17] = system: IGROV1 ovarian; details: 10 µM unless noted
[18] = system: OVCAR-3 ovarian; details: 10 µM unless noted
[19] = system: HS 578T breast; details: 10 µM unless noted

Measured: growth

CN1CC(=O)N(O)C1(C)c1cccnc1 (stereo not drawn)
inactive: [1] 94.6% | [2] 101% | [3] 87.5% | [4] 97.7% | [5] 102% | [6] 95.2% | [7] 97.2% | [8] 92.2% | [9] 106% | [10] 97.2% | [11] 92% | [12] 105% | [13] 99.3% | [14] 95.6% | [15] 111% | [16] 91.6% | [17] 102% | [18] 107% | [19] 108%

CC(C)CCC1(CCCl)C(=O)NC(=O)NC1=O
inactive: [1] 104% | [2] 95.6% | [3] 91% | [4] 100% | [5] 102% | [6] 94.6% | [7] 89.4% | [8] 108% | [9] 95.3% | [11] 102% | [12] 103% | [13] 101% | [14] 101% | [15] 99.4% | [16] 102% | [17] 108% | [18] 116% | [19] 106%

COc1ccc(C2=N[C@@H](Cc3ccccc3)C(=O)Nc3ccsc32)cc1
active: [1] -4.24% | [8] 8.11% | [11] 8.97% | [18] 3.83%
inactive: [2] 54.3% | [3] 57% | [4] 70.3% | [5] 55.7% | [6] 50.7% | [7] 35.8% | [9] 32.1% | [10] 35.7% | [12] 41.7% | [13] 70.4% | [14] 84.1% | [16] 67.4% | [17] 66% | [19] 65.4%

COc1ccc(/C=C\c2cc(OC)c(OC)c(OC)c2)c(NS(=O)(=O)c2ccc(F)cc2)c1O
active: [1] -6.87% | [18] -37.8%
inactive: [2] 28.1% | [3] 48% | [4] 59.3% | [5] 24.4% | [6] 20.8% | [8] 10.1% | [9] 17.4% | [10] 19.6% | [11] 19% | [12] 23.3% | [13] 22.5% | [14] 40.4% | [15] 29.3% | [16] 12.4% | [17] 28.3% | [19] 25.3%

Cc1c(O)c(CN(CCCl)CCCl)cc(CN(CCCl)CCCl)c1O
inactive: [1] 110% | [2] 72.9% | [3] 70.3% | [4] 100% | [5] 42.5% | [6] 17.6% | [7] 92.4% | [8] 47.1% | [9] 41.8% | [10] 75.2% | [12] 86.8% | [13] 90.4% | [14] 97.9% | [15] 83.9% | [16] 102% | [17] 87.4% | [18] 101% | [19] 86.3%
active: [11] 4.03%

CC(=O)O[C@H]1CC[C@@]2(C)C(=CC[C@H]3[C@@H]4C[C@@H](N5CC5)[C@H](C(C)=O)[C@@]4(C)CC[C@@H]32)C1
inactive: [1] 103% | [2] 88.9% | [3] 104% | [4] 105% | [5] 83.1% | [6] 89.3% | [7] 98.7% | [8] 92.4% | [9] 78% | [10] 63.4% | [11] 58.6% | [12] 79.3% | [13] 88.5% | [14] 99.5% | [15] 80.3% | [16] 99.9% | [17] 86.2% | [18] 109% | [19] 98%

Cc1cc(N(CCCl)CCCl)ccc1C=Nc1ccc(-c2csc(Cc3ccccc3)n2)cc1
active: [7] -45.8%
inactive: [1] 109% | [2] 49% | [3] 30.7% | [4] 84.5% | [5] 50.8% | [6] 25.4% | [8] 30.7% | [9] 33.9% | [10] 27.2% | [11] 27.2% | [12] 58.5% | [13] 65% | [14] 54.4% | [15] 64% | [16] 56% | [17] 61.7% | [18] 75.2% | [19] 106%

O=C(O)CNC(=O)C(Cl)(Cl)Cl
inactive: [1] 111% | [2] 100% | [3] 87.6% | [4] 95.6% | [5] 92.7% | [6] 89.1% | [7] 96.2% | [8] 80.8% | [10] 91.7% | [11] 89.8% | [12] 92.3% | [13] 90.3% | [14] 97.1% | [15] 99.5% | [16] 108% | [17] 100% | [18] 108%

CCCCCCCCCCCCCC[P+](CCCCCC)(CCCCCC)CCCCCC
inactive: [8] 43.1% | [9] 26.5% | [10] 51.6% | [11] 62.4% | [12] 59.4%
active: [1] -3.57% | [2] -79.1% | [3] -36.6% | [4] -43.3% | [5] -26% | [6] 4.01% | [7] -48.3% | [13] -79.9% | [14] -7.29% | [15] -91.8% | [16] -3.34% | [18] -100% | [19] -35.8%

COc1ccc(/C=C\c2cc(OC)c(OC)c(OC)c2)cc1NS(=O)(=O)c1ccc(Cl)cc1
inactive: [1] 69.5% | [2] 79.8% | [3] 55.1% | [4] 80.2% | [5] 62.2% | [6] 42.8% | [7] 47% | [8] 54.1% | [9] 78% | [11] 51.4% | [12] 64.3% | [13] 78.5% | [14] 83.4% | [15] 55% | [16] 81.9% | [17] 61.9% | [18] 76.6% | [19] 67.8%

CCC1(C(C)C)C(=O)NC(=S)NC1=O
inactive: [1] 117% | [2] 103% | [3] 97.4% | [4] 107% | [5] 98.5% | [6] 99.8% | [7] 92.8% | [8] 102% | [9] 97.3% | [10] 105% | [11] 104% | [12] 98.8% | [13] 101% | [14] 102% | [15] 107% | [16] 118% | [17] 113% | [18] 101% | [19] 96.3%

O=[N+]([O-])c1ccc(OP(=O)(CCl)N(CCCl)CCCl)cc1 (stereo not drawn)
inactive: [1] 81.9% | [2] 112% | [3] 84.4% | [4] 99.6% | [5] 101% | [6] 95.2% | [7] 109% | [10] 89.7% | [11] 87.9% | [12] 104% | [13] 100% | [14] 99.6% | [15] 104% | [16] 106% | [17] 104% | [18] 118%

CC(=O)[O][Hg][O]C(C)=O
inactive: [1] 90.3% | [2] 106% | [3] 96.9% | [4] 138% | [5] 108% | [6] 92.3% | [7] 117% | [8] 35.2% | [9] 27.8% | [10] 84.8% | [11] 11.9% | [12] 90.1% | [13] 98.7% | [14] 115% | [15] 94.3% | [16] 97.8% | [17] 53.2% | [18] 34.5% | [19] 106%

CC(=O)/C=C/c1ccc2c(c1)OCO2
inactive: [1] 107% | [2] 98.1% | [3] 100% | [4] 99.7% | [5] 97.5% | [6] 91.5% | [7] 118% | [8] 104% | [9] 94.1% | [10] 103% | [11] 98.3% | [12] 91.5% | [14] 106% | [15] 104% | [16] 106% | [17] 118% | [18] 109% | [19] 106%

CC1CN1CCCCN1CC1C (stereo not drawn)
inactive: [1] 80.6% | [2] 109% | [3] 98.4% | [4] 88.8% | [5] 107% | [6] 102% | [7] 107% | [8] 77.4% | [10] 86.2% | [11] 81.5% | [12] 94.4% | [13] 102% | [14] 102% | [15] 112% | [16] 103% | [17] 107% | [18] 103%

O=C1C2CCC1C(N1CCCC1)CC2 (stereo not drawn)
inactive: [1] 103% | [2] 100% | [3] 87.5% | [4] 97.8% | [5] 102% | [6] 97.7% | [7] 92.2% | [8] 97.2% | [9] 94.3% | [10] 98% | [11] 100% | [12] 98.7% | [13] 96.3% | [14] 101% | [15] 106% | [16] 106% | [17] 96% | [18] 106% | [19] 102%

OCCCCCNC1CCCCC1
inactive: [1] 80.7% | [2] 105% | [3] 87.5% | [4] 86.5% | [5] 94.1% | [6] 101% | [7] 105% | [8] 91.7% | [10] 83.9% | [11] 89.7% | [12] 102% | [13] 103% | [14] 86.3% | [15] 103% | [16] 102% | [17] 103% | [18] 125%
